Several values for one entry are separate records, joined by “and”; a condition that tells them apart may be missing. Equal values may be shown once. This is part of a sample that, as a whole, favours compounds with a hit. Of some 83,000 tested, about 20% had one in any assay.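 Interpretation: 100, growth as untreated; towards 0, rising growth inhibition; 0, no net growth; 0 to -100, cell death. Compounds scoring below 10 were considered active.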 Unmarked numbers belong to inactive results. Activity calls are given as the source filed them.

The experiment has as its system MDA-MB-468 breast. The experiment in a line: NCI-60 one-dose screen, 48 h (100 = growth as untreated, 0 = no growth, -100 = all killed). Particulars: 10 µM unless noted.
As for `CC(C)=NNc1ncnc2c1ncn2C1OC(CO)C(O)C1O` (stereo not given), the growth was 12.5%.

With `CCCS(=O)(=O)c1nc(NC2CC2)cc(-c2ccc3c(ccn3C3CC(C)(C)NC(C)(C)C3)c2)n1`, the growth was -72.4% (active).

As for `O=C1/C(=C/c2ccc(F)cc2)Cc2ccccc21`, the growth is 96%.

With `O=C(CCl)c1ccc2c(c1)Nc1ccccc1S2`, the growth is 75.7% and 64.9%.

For the molecule `CN(C)CC(C)(CN(C)C)C(=O)/C=C/c1c(Cl)cccc1Cl`, the growth was -82.6% (active).

`COc1cc(C2CC(=O)Nc3c2cnn3Cc2ccco2)cc2c1OCCO2` (stereo not given): the growth was 73.8%.

In the case of `CCN(CC)CCCOc1cccc2c1C(=O)c1cccc(OCCCN(CC)CC)c1C2=O`, the growth is 35.5%.

On to `COc1ccc(C(=O)c2sc3nc(-c4cccs4)ccc3c2N)cc1OC`, for which the growth is 8.13% (active).

On to `O=c1[nH]c(-c2cccc(F)c2)cc2cc(F)ccc12`, for which the growth is 33.2%.

With `COc1cc(C2CC(c3ccc(Cl)cc3)=NN2C(C)=O)ccc1Oc1ccnc2cc(Cl)ccc12` (stereo not given), the growth was 67.4%.

On to `c1ccc(-c2nn(-c3ccccc3)[n+](-c3cccc4ccccc34)n2)cc1`, for which the growth was -20.4% (active).

`C#Cc1nc(C2=C(C)/C(=N/OCc3ccccc3)CC2)cs1`: the growth was 54.5%.

For the molecule `CCCCOc1nc2ccc(Cl)cc2cc1/C=C/C(=O)/C=C/c1ccc(Cl)cc1`, the growth is 79.5%.

Regarding `C/C(=C\CCc1ccsc1)CC/C=C(\C)CCCN1CCSCC1`, the growth was 50.1%.

As to `COc1cc2c(=O)n(CCCN(C)C)c3c4cc[nH]c4ncc3c2cc1OC`, the growth is 81.5%.

For `CN1CCc2c(Sc3ccc(C(=O)NO)cc3)c3ccccc3n2C1`, the growth is 21%.

Turning to `Cc1cc(=O)oc2cc(OC(=O)N3CCN(C)CC3)ccc12`, the growth was 107%.

As for `COc1cc(-c2nc(SCC(=O)Nc3ccc(C(C)=O)cc3)[nH]c(=O)c2C#N)cc(OC)c1OC`, the growth is -12.8% (active).

On to `N#Cc1c(-c2ccccc2)cc(-c2ccccc2)n(CCCCCCC(=O)O)c1=O`, for which the growth was 88.9%.

For `CCOC(=O)c1c(O)c2cc(-c3ccccc3)nc(OCC)c2c(=O)n1C`, the growth was 89%.

As for `COc1ccc(-c2nc(SCC(=O)Nc3nc(-c4ccccc4)cs3)[nH]c(=O)c2C#N)cc1`, the growth is 84.2%.

For `CCN(CC)CCOc1ccc(/C(=C(\C)c2ccc(Cl)cc2)c2ccc(Cl)cc2)cc1`, the growth was 70.6%.

Take `NCCOc1ccccc1/C=C1\c2ccccc2-c2ccc([N+](=O)[O-])cc21`: the growth is -36.1% (active).

For `O=C(CN1C(=O)/C(=C/c2ccc(Cl)cc2)SC1=S)NCCCN1CCOCC1`, the growth is 94.3%.

`COc1cc(N=Cc2sc(Nc3nccs3)nc2O)cc(OC)c1OC`: the growth is 84.8%.

Regarding `O=C(NCc1ccccc1)C1CN(c2ccc(Cl)cc2)N(c2ccc(Cl)cc2)C1=O` (stereo not given), the growth is 71.5%.

As to `COc1cccc(/C=C/C(=O)c2cc3c(N)c(C(=O)Nc4cccc5ccccc45)sc3nc2C)c1`, the growth is 17.4%.

`Oc1ccccc1N=Cc1c(O)ccc2ccccc12`: the growth was 83.2%.

Regarding `COC(=O)[C@H](Cc1cn(C)cn1)NC(=O)[C@H](CC(=O)OCc1ccccc1)NC(=O)Nc1cc(C(F)(F)F)cc(C(F)(F)F)c1`, the growth was -74.2% [100 µM] (active).

`COC(=O)C1(CC(C)=O)NC(=S)NC(=O)C1C#N` (stereo not given): the growth was 96%.

Turning to `O=C(Cc1ccc(/C=C/C(=O)c2ncc[nH]2)cc1)Nc1ccc(Cl)cc1`, the growth was 9.49% (active).

Take `CCN(CCNc1cc(OC)cc2cccnc12)CCc1ccccc1`: the growth is -25.4% (active).

As to `CCC(c1cccc(Br)c1)C(C(=O)O)c1ccc(OC)cc1` (stereo not given), the growth is 102%.

As to `CCc1cc(O)ccc1Nc1cc(-c2ccc(-n3cccn3)cc2)[nH]n1`, the growth was 58.8%.

As for `COc1ccc(-c2nn(-c3cccc(Cl)c3)cc2-c2c(C#N)c(N)n(N)c(=O)c2C#N)cc1`, the growth is 56.1%.

Regarding `O=C(Cn1cc[n+](CC(=O)c2ccc(-c3ccccc3)cc2)c1)Nc1cccc2cccnc12`, the growth is 8.42% (active).

On to `NC1CCN(c2nc(Nc3cccc(C(F)(F)F)c3)c3c(=O)[nH]ccc3n2)CC1`, for which the growth was -77.2% (active).

For the molecule `CC12OC(CC(O)C1O)n1c3ccccc3c3c4c(c5c6ccccc6n2c5c31)C(=O)N(CCN1CCCC1)C4=O` (stereo not given), the growth is 3.48% (active).

In the case of `O[C@@H]1Cc2ccc3ccccc3c2N[C@H](c2ccoc2)C1`, the growth is 79.4%.

Consider `CN(C)CCN(C)CC(C)(C)C(=O)/C=C/c1ccc(Cl)cc1`, for which the growth was -46.2% (active).

(Values after PubChem BioAssay (NCI).)
